From PubChem BioAssay
Calls of active or inactive are those of the source.

test: basal HepG2 mitochondrial membrane potential changes, profiling panel, cell-based, JC-1 fluorescence, 24 h, 100 nL compound (AID 1167); conditions: higher = more signal
Further: test concentration not given here.

Compound	z-score
COc1ccc(CCNC(=O)[C@@]2(c3ccc([N+](=O)[O-])cc3)CC(=O)N(C3CCCCC3)[C@@H]2c2ccc(CO)cc2)cc1	2.85
C[C@@H]1NC(=O)[C@@H](Cc2ccccc2)NC(=O)[C@@]23C(=O)N[C@@H](Cc4ccccc4)C2[C@H](C)[C@@]2(C)O[C@H]2C3/C=C/C/C=C\CNC1=O (stereo partly drawn)	-1.36
CCC1=C2CN(Cc3ccccc3)[C@@H](C(=O)Cc3ccccc3)C2C=CCC1 (stereo partly drawn)	0.821
N#Cc1ccc(NN2C(C(O)c3ccc(Br)cc3)C=CC3C(=O)N(c4ccccc4)C(=O)C32)cc1 (stereo not drawn)	-0.574
OCCCC1=CC(c2ccc(CN3CCCC3)cc2)N(Cc2cc3c(cc2Br)OCO3)CC1 (stereo not drawn)	1.72
O=C(O)[C@@H]1C[C@@H]2C(=O)N3CCC[C@H]3C(=O)N2[C@@H]1c1ccc(O)cc1	0.0357
CC(C)[Si]1(C(C)C)OCc2cc(-c3ccc(-c4ccc(Cl)c(Cl)c4)o3)nc(-c3ccccc3)c21	-1.18
COc1ccc([Si](C)(C)[C@@H]2[C@@H](CCO)O[C@]3(C(=O)N(Cc4ccccc4)c4ccc(N5C(=O)c6cccc7cccc5c67)cc43)[C@H]2C)cc1	-0.555
C=C[C@H](C)[C@H](OC(=O)Nc1ccc(SC)cc1)c1ccc(OCCO)cc1	-2.67
CCOC(=O)C[C@H]1[C@H](OC(=O)c2cc3ccccc3oc2=O)[C@@H](NC(=O)c2ccc3ccccc3n2)c2cc(OCCCO)ccc2N1C(=O)Cc1ccc(OC)cc1	0.492
O=C(NCCN1CCOCC1)[C@@H]1c2ccccc2C(=O)N(Cc2ccccc2Cl)[C@H]1c1ccc(CO)cc1	3.16
COC(=O)[C@@]1(Cc2ccc(F)cc2)[C@H]2c3cc(C(=O)N4CCCC4)n(Cc4ccc(C)c(F)c4F)c3C[C@H]2CN1C(=O)c1ccccc1	1.01
CCCCC(CC)C(O)C1C=CC2C(=O)N(c3ccccc3)C(=O)C2N1Nc1ccccc1F (stereo not drawn)	-0.639
[N-]=[N+]=Nc1ccccc1C[C@]1(C(=O)O)COC(c2ccc(OCCCO)cc2)=N1	-0.253
CC(=O)NCCCC[C@@H]1NC(=O)[C@@H]2C[C@H](C(=O)NCCCCCN)[C@H](c3cccc(OCCO)c3)N2C1=O	0.0102
COc1ccc(C#Cc2ccc3c(c2)[C@]2(C(=O)N3)[C@H](c3ccc(OCCO)cc3)N3[C@H](c4ccccc4)[C@H](c4ccccc4)OC(=O)[C@H]3[C@@H]2C(=O)NC[C@H](O)c2ccccc2)cc1	-1.04
CC(C)NC(=O)[C@@]1(C)c2ccccc2C(=O)N(Cc2ccc(OC(F)(F)F)cc2)[C@H]1c1ccc(CO)cc1	2.05
CCCC[C@@H](O)C1=C(COC)C[C@H]2C(=O)N(Cc3ccccc3)C(=O)[C@H]2[C@H]1CO	-0.0934

test: basal 3T3-L1 adipocyte mitochondrial potential changes, profiling panel, cell-based, JC-1 fluorescence, 3T3-L1 adipocytes, 24 h, 100 nL compound (AID 1168); conditions: JC-1 mitochondrial fluorescence, higher = more signal, called active from +8 up or from −8 down

Compound	z-score
CCOC(=O)C[C@H]1[C@H](OC(=O)Cc2ccc3c(c2)OCO3)[C@@H](NC(=O)c2ccc3ccccc3n2)c2cc(OCCCO)ccc2N1C(=O)c1ccccc1	0.0925 (inactive)
COc1ccc([Si](C)(C)[C@@H]2[C@@H](CC(=O)N(CCO)Cc3ccccc3)O[C@]3(C(=O)N(Cc4cccc(N5CCCCC5=O)c4)c4ccccc43)[C@H]2C)cc1	1.15 (inactive)
C=C[C@@H](OC)[C@H](OC(=O)Nc1ccc(OC)cc1)c1ccc(O)c(F)c1	-1.1 (inactive)
CCCCCC1=C2CNC(C)(C(=O)OC)C=C2C(C)C1=O (stereo not drawn)	-1.22 (inactive)
O=C1NC(=O)C2C1C=CC(C(O)c1ccco1)N2Nc1ccc(Cl)cc1Cl (stereo not drawn)	-0.298 (inactive)
CCC#CCN(Cc1ccccc1Br)[C@H](/C=C/C1CC1)[C@@H](O)Cc1ccccc1	-0.611 (inactive)
COc1ccc([Si](C)(C)[C@@H]2[C@@H](CC(=O)N3Cc4ccccc4C[C@H]3CO)O[C@]3(C(=O)N(Cc4ccc(N5C(=O)c6cccc7cccc5c67)cc4)c4ccccc43)[C@H]2C)cc1	-0.0452 (inactive)
[N-]=[N+]=Nc1ccccc1C[C@@]1(C(=O)NCCN2CCOCC2)N=C(c2ccc(OCCCO)cc2)O[C@@H]1c1ccccc1N=[N+]=[N-]	-0.29 (inactive)
CC1=C2[C@@H](CCc3ccccc3)OB(O)C[C@@H]2[C@@H]2C(=O)N(Cc3ccccc3)C(=O)[C@@H]2C1	-0.301 (inactive)
CC1CC/C=C\[C@H]2OC34C=CCN(Cc5ccccc5)C(=O)[C@H]3N(C(CO)C(C)C)C(=O)[C@@H]4C2C(=O)O1 (stereo partly drawn)	0.000812 (inactive)
COc1cccc(C)c1NC(=O)O[C@H]1[C@H](OC(=O)Nc2ccc3c(c2)OCO3)[C@@H](OC(=O)Nc2ccc3c(c2)OCO3)[C@@H](OC)O[C@@H]1CO	0.925 (inactive)
Cc1ccccc1C(O)C1C=CC2C(=O)NC(=O)C2N1Nc1ccccn1 (stereo not drawn)	-0.654 (inactive)
CCCCC(=C=CC[C@H](O)c1ccc(OCCO)cc1)CCO	-0.968 (inactive)
CC(c1ccccc1)C(O)C1C=CC2C(=O)N(C)C(=O)C2N1Nc1ccccc1 (stereo not drawn)	-0.83 (inactive)
C=CCC(OC(C)=O)[C@@H]1[C@@H](N(Cc2ccc(-c3cccc(C(F)(F)F)c3)o2)C(=O)Cc2ccc(OC)cc2)c2cc(OCCCO)ccc2N1C(=O)c1ccc(-c2ccccc2)cc1 (stereo partly drawn)	-0.645 (inactive)
Cc1ccc(S[C@]2(C(=O)NC(C)C)CC(=O)N(Cc3cc(C(F)(F)F)cc(C(F)(F)F)c3)[C@@H]2c2ccc(CO)cc2)cc1	-0.5 (inactive)
CCOC(=O)C[C@H]1[C@H](OC(=O)c2cc3ccccc3oc2=O)[C@@H](NC(=O)CC(C)C)c2cc(OCCCO)ccc2N1C(=O)c1ccc2ccccc2n1	-0.415 (inactive)
COc1ccc(CCNC(=O)[C@@]2(c3ccc([N+](=O)[O-])cc3)CC(=O)N(C3CCCCC3)[C@@H]2c2ccc(CO)cc2)cc1	-0.171 (inactive)

Compound	z-score
C[C@@H]1NC(=O)[C@@H](Cc2ccccc2)NC(=O)[C@@]23C(=O)N[C@@H](Cc4ccccc4)C2[C@H](C)[C@@]2(C)O[C@H]2C3/C=C/C/C=C\CNC1=O (stereo partly drawn)	-0.308 (inactive)
CCC1=C2CN(Cc3ccccc3)[C@@H](C(=O)Cc3ccccc3)C2C=CCC1 (stereo partly drawn)	0.152 (inactive)
N#Cc1ccc(NN2C(C(O)c3ccc(Br)cc3)C=CC3C(=O)N(c4ccccc4)C(=O)C32)cc1 (stereo not drawn)	0.507 (inactive)
OCCCC1=CC(c2ccc(CN3CCCC3)cc2)N(Cc2cc3c(cc2Br)OCO3)CC1 (stereo not drawn)	-0.261 (inactive)
O=C(O)[C@@H]1C[C@@H]2C(=O)N3CCC[C@H]3C(=O)N2[C@@H]1c1ccc(O)cc1	-0.184 (inactive)
CC(C)[Si]1(C(C)C)OCc2cc(-c3ccc(-c4ccc(Cl)c(Cl)c4)o3)nc(-c3ccccc3)c21	-0.485 (inactive)
COc1ccc([Si](C)(C)[C@@H]2[C@@H](CCO)O[C@]3(C(=O)N(Cc4ccccc4)c4ccc(N5C(=O)c6cccc7cccc5c67)cc43)[C@H]2C)cc1	0.943 (inactive)
C=C[C@H](C)[C@H](OC(=O)Nc1ccc(SC)cc1)c1ccc(OCCO)cc1	0.508 (inactive)
CCOC(=O)C[C@H]1[C@H](OC(=O)c2cc3ccccc3oc2=O)[C@@H](NC(=O)c2ccc3ccccc3n2)c2cc(OCCCO)ccc2N1C(=O)Cc1ccc(OC)cc1	-0.362 (inactive)
O=C(NCCN1CCOCC1)[C@@H]1c2ccccc2C(=O)N(Cc2ccccc2Cl)[C@H]1c1ccc(CO)cc1	0.64 (inactive)
COC(=O)[C@@]1(Cc2ccc(F)cc2)[C@H]2c3cc(C(=O)N4CCCC4)n(Cc4ccc(C)c(F)c4F)c3C[C@H]2CN1C(=O)c1ccccc1	-1.02 (inactive)
CCCCC(CC)C(O)C1C=CC2C(=O)N(c3ccccc3)C(=O)C2N1Nc1ccccc1F (stereo not drawn)	-0.511 (inactive)
[N-]=[N+]=Nc1ccccc1C[C@]1(C(=O)O)COC(c2ccc(OCCCO)cc2)=N1	-1.19 (inactive)
CC(=O)NCCCC[C@@H]1NC(=O)[C@@H]2C[C@H](C(=O)NCCCCCN)[C@H](c3cccc(OCCO)c3)N2C1=O	0.608 (inactive)
COc1ccc(C#Cc2ccc3c(c2)[C@]2(C(=O)N3)[C@H](c3ccc(OCCO)cc3)N3[C@H](c4ccccc4)[C@H](c4ccccc4)OC(=O)[C@H]3[C@@H]2C(=O)NC[C@H](O)c2ccccc2)cc1	4.7 (inactive)
CC(C)NC(=O)[C@@]1(C)c2ccccc2C(=O)N(Cc2ccc(OC(F)(F)F)cc2)[C@H]1c1ccc(CO)cc1	-0.682 (inactive)
CCCC[C@@H](O)C1=C(COC)C[C@H]2C(=O)N(Cc3ccccc3)C(=O)[C@H]2[C@H]1CO	0.0385 (inactive)
